A selection: hits, their analogues and other compounds. The true share with any hit is near 6.7%.
Pf Dd2 inh – P. falciparum Dd2 growth inhibition; SYBR Green, 72 h; stronger effect = lower value; activity change, % at 10 µM; actives 2.3% (n = 94,000); in the data active = activity change below about -80%; inconclusive = no clear call, values can overlap the other calls
T cruzi growth-1 – blocks T. cruzi growth in NIH3T3 culture; AID 624255; inhibition, % at 8.34 µM; actives 5.9% (n = 77,000); T. cruzi beta-gal in NIH3T3, GalScreen luminescence, 90 h;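 active = mean inhibition above about 93%, with at least 55% of replicates each passing it, limit read from the data, passing the limit was not always enough; inconclusive = only one of those two conditions holds; inactive = neither condition holds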
C diff HTS – inhibitors of Clostridium difficile growth; Clostridium difficile clinical isolate growth, OD600, 24 h; stronger effect = lower value; growth activity, negative = inhibition, % at 16 µg/mL (by protocol); actives 0.25% (n = 86,000);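 active = mean growth activity at or below -80% and every replicate also at or below -80%; inconclusive = mean at or below -80% but some replicate above -80%; inactive = mean growth activity above -80%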;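 note: 0% = DMSO wells and -100% = levofloxacin 16 µg/mL wells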
T cruzi growth-2 – inhibitors of T. cruzi proliferation. shares compounds with T cruzi growth-1. T. cruzi beta-gal in NIH3T3, GalScreen luminescence, 90 h. inhibition, % at 8.35 µM. actives 72% (n = 5,600). AID 651739;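 active = mean replicate inhibition above about 95% and at least 55% of replicates individually reaching it, limit read from the data; inconclusive = only one of the two criteria is met; inactive = neither criterion is met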
T cruzi growth-3 – blocks T. cruzi growth in NIH3T3 host cells | T. cruzi beta-gal in NIH3T3, GalScreen luminescence, 90 h | actives 21% (n = 5,600) | inhibition, % at 2.09 µM | shares compounds with T cruzi growth-1;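 active = mean inhibition above about 95%, with at least 55% of replicates also reaching it, limit read from the data; inconclusive = meets just one of the two conditions; inactive = meets neither condition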;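 note: plate controls were neutral control median for no effect and positive control median for full effect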
NIH3T3 tox – kills mouse NIH/3T3 fibroblasts; shares compounds with T cruzi growth-1; NIH/3T3 viability, CellTiter-Glo ATP luminescence, 90 h; cytotoxicity (signal decrease), % at 8.35 µM; actives 14% (n = 5,600);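 active = mean signal decrease across replicates above about 35% based on untreated-well scatter, with enough replicates individually passing, limit read from the data; inconclusive = no rule stated though some were filed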;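 note: 0% = median of neutral control wells and 100% = median of positive control wells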
3T3 cytotox 2 – kills mouse NIH/3T3 fibroblasts; shares compounds with T cruzi growth-1; NIH/3T3 viability, CellTiter-Glo ATP luminescence, 90 h; inhibition, % at 24.9 µM; actives 56% (n = 5,600); AID 651744;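 active = mean loss of cell viability signal at or above a set limit, and enough replicates individually reaching it; inconclusive = meets only the mean limit or only the replicate share; inactive = meets neither condition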;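 note: 0% = median of neutral control wells and 100% = median of positive control wells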
Active calls of the source: *; ? = inconclusive; . = no result shown.

SMILES	Pf Dd2 inh	T cruzi growth-1	C diff HTS	T cruzi growth-2	T cruzi growth-3	NIH3T3 tox	3T3 cytotox 2
Cc1noc(C)c1S(=O)(=O)Nc1ccc2c(c1)CC(=O)N([C@@H](C)CO)C[C@@H](C)[C@H](CN(C)Cc1ccc(Cl)c(Cl)c1)O2	-23	-44	79	.	.	.	.
C[C@H]1CN([C@@H](C)CO)S(=O)(=O)c2ccc(C#CC3CCCC3)cc2O[C@H]1CN(C)C(=O)C1CC1	-56	-124	.	.	.	.	.
C[C@H](CO)N1C[C@H](C)[C@H](CN(C)S(=O)(=O)c2cccc(F)c2)Oc2cc(C#CCN(C)C)ccc2S1(=O)=O	-1	.	1	.	.	.	.
N#C[C@H]1[C@@H](c2ccccc2)[C@H](CO)N1C(=O)c1cc(Cl)cc(Cl)c1	23	?	11	?	-15	-1	-5
N#Cc1ccc(-c2ccc([C@H]3[C@@H](CO)N4CCCCN(C(=O)Nc5ccc(F)cc5)C[C@H]34)cc2)cc1	-49	98*	29	105*	105*	32	104*
O=C(C[C@@H]1CC[C@@H]2[C@H](COC[C@@H](O)CN2C(=O)C2CC2)O1)NCc1ccncc1	10	12	2	.	.	.	.
COCC(=O)Nc1ccc2c(c1)C(=O)N(C)C[C@@H](OC)[C@@H](C)CN(C(=O)c1ccncc1)[C@H](C)CO2	26	-19	-1	.	.	.	.
C[C@@H]1CN([C@H](C)CO)C(=O)c2cc(NC(=O)Nc3cccc4ccccc34)ccc2O[C@@H]1CN(C)S(=O)(=O)c1ccc(Cl)cc1	16	98*	-2	107*	59	10	49*
C[C@@H](O)C#Cc1ccc2c(c1)O[C@H](CN(C)C(=O)C1CCCCC1)[C@@H](C)CN([C@@H](C)CO)S2(=O)=O	-28	68	3	.	.	.	.
COc1ccc(-c2ccc3c(c2)[C@@H]2[C@@H](CCN2C(=O)Cc2cccnc2)[C@@H](CO)N3C)cc1	0	81	-2	.	.	.	.
CN(C[C@@H]1N[C@@H](CO)[C@@H]1c1ccc(C2=CCCC2)cc1)S(C)(=O)=O	-9	3	3	.	.	.	.
CCC(=O)N1CCCCN2[C@@H](CO)[C@H](c3ccc(/C=C/c4ccccc4)cc3)[C@@H]2C1	10	116*	11	106*	37	43*	105*
COc1ccc(NC(=O)N2CCCCN3[C@H](C2)[C@@H](c2ccc(C#CCC(C)C)cc2)[C@@H]3CO)cc1	-48	73	-4	.	.	.	.
CCCC#Cc1ccc([C@H]2[C@H](CO)N3CCCCN(CC4CC4)C[C@@H]23)cc1	-46	98*	14	109*	43	?	105*
C/C=C/c1ccc([C@@H]2[C@@H](CN(CC)C(=O)CN(C)C)N(C(C)=O)[C@H]2CO)cc1	17	26	-5	.	.	.	.
COc1ccc(CN(C)C[C@@H]2Oc3ccc(NC(=O)NC(C)C)cc3CC(=O)N([C@@H](C)CO)C[C@H]2C)cc1	-8	.	1	.	.	.	.
CO[C@@H](CN(C)C(=O)Nc1ccc(Cl)cc1)[C@@H](C)CN(Cc1ccccc1Cl)[C@H](C)CO	-46	111*	.	106*	64	28	31*
C[C@H]1CN([C@@H](C)CO)C(=O)c2c(c3ccccc3n2C)-c2ccccc2CO[C@H]1CN(C)S(=O)(=O)c1cn(C)cn1	-23	101*	-1	16	7	2	22
Cc1cc(C(=O)Nc2cccc3c2O[C@H](CN(C)Cc2ccc(C(F)(F)F)cc2)[C@H](C)CN([C@H](C)CO)C3=O)n(C)n1	-42	18	2	.	.	.	.
C[C@H](CO)N1C[C@H](C)[C@H](CN(C)C(=O)C2CCC2)Oc2cc(-c3cccnc3)ccc2S1(=O)=O	-7	24	2	.	.	.	.
OC[C@H]1Nc2ccc(C#Cc3ccc(F)cc3)cc2[C@@H]2[C@H]1CCN2Cc1ccc2c(c1)OCO2	-30	?	3	103*	97*	40*	104*
C[C@@H](O)C#Cc1ccc([C@H]2[C@@H](CO)N3CCCCN(C(=O)c4ccncc4)C[C@H]23)cc1	23	16	-4	.	.	.	.
COc1cccc(NC(=O)N(C)C[C@@H]2Oc3ncc(C#Cc4ccncc4)cc3C(=O)N([C@H](C)CO)C[C@@H]2C)c1	11	.	6	.	.	.	.
C[C@H]1CN([C@@H](C)CO)C(=O)c2cccc(NS(=O)(=O)c3ccccc3)c2O[C@H]1CN(C)S(=O)(=O)c1ccc(Cl)cc1	4	49	48	.	.	.	.
C/C=C/c1ccc([C@H]2[C@H]3CN(S(=O)(=O)c4cccs4)CCCCN3[C@H]2CO)cc1	6	106*	82	106*	62	8	61*
SMILES	Pf Dd2 inh	T cruzi growth-1	C diff HTS	T cruzi growth-2	T cruzi growth-3	NIH3T3 tox	3T3 cytotox 2
COc1ccc(CN(C)C[C@@H]2Oc3ccc(NC(=O)Nc4ccccc4)cc3C(=O)N([C@@H](C)CO)C[C@@H]2C)cc1	13	15	-8	.	.	.	.
Cc1ccc(S(=O)(=O)N(C)C[C@H]2OCCCC[C@H](C)Oc3ccc(NS(=O)(=O)c4cccs4)cc3C(=O)N([C@H](C)CO)C[C@H]2C)cc1	-75	109*	.	103*	16	-37	-15
Cc1noc(C)c1NC(=O)N[C@H]1CC[C@@H](CCNC(=O)C2CCCCC2)O[C@H]1CO	5	-35	0	.	.	.	.
C/C=C/c1ccc([C@H]2[C@@H](CO)N(C(=O)CN(C)C)C23CN(C(=O)C2CC2)C3)cc1	-49	.	0	.	.	.	.
C[C@@H]1CN([C@@H](C)CO)C(=O)c2cc(NC(=O)CCCN(C)C)ccc2O[C@@H](C)CCCCO[C@@H]1CN(C)S(=O)(=O)c1cn(C)cn1	70	43	-9	.	.	.	.
CCC(=O)N1CC2(C1)CN(Cc1ccc(OC)cc1)[C@@H](CO)c1[nH]c3cc(OC)ccc3c12	30	.	.	.	.	.	.
COc1ccc2c3c(n(C)c2c1)[C@H](CO)N(Cc1ccc(F)cc1)CC31CCN(CC2CCOCC2)CC1	-22	.	5	.	.	.	.
C[C@H](CO)N1C[C@H](C)[C@@H](CN(C)Cc2ccccn2)Oc2ncc(C#Cc3cccc(F)c3)cc2C1=O	-47	47	-3	.	.	.	.
COCCNC(=O)C[C@H]1C[C@@H]2c3cc(NC(=O)COC)ccc3O[C@@H]2[C@@H](CO)O1	-4	33	0	.	.	.	.

Screens deposited in PubChem BioAssay by Broad Institute.
